# Active and inactive are the calls of the source.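 Rule for the calls: active = Lowers HeLa cell ATP signal, with fitted half-maximal potency at most twice the top tested dose in every run; inconclusive = runs disagree, or fits flat mid-range or poor; inactive = every run inactive, including signal rising.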
# Experiment: HeLa cell cytotoxicity, dose response, cytotoxicity control, CellTiter-Glo luminescence, dry powder, set 3 (AID 1117294)
# Details: HeLa viability, ATP luminescence (CellTiter-Glo), 72 h; at 0.05 µM
row,SMILES,max activity
1,COc1ccc(C(=O)O)cc1S(=O)(=O)Nc1ccc(N2CCCCC2)cc1C(F)(F)F,-17% (inactive)
2,COc1ccc(C2=NN(c3ccc(C(=O)O)cc3)C(c3ccc(OC)c(OC)c3)C2)cc1 (stereo not drawn),-16.2% (inactive)
3,COc1ccc(C(=O)O)cc1S(=O)(=O)Nc1cc(C(F)(F)F)ccc1N1CCN(C(C)=O)CC1,-16.6% (inactive)
